This is a sample that favours compounds with a hit; in the whole collection about 5% have one here.
UCHL1 block = blocks human UCHL1 ubiquitin-rhodamine cleavage; 47,000 tested, 0.2% active; inhibition, % at 20 µM; purified UCHL1, Ub-rhodamine cleavage fluorescence; P09936
Target sequence (P09936 whole entry, looked up): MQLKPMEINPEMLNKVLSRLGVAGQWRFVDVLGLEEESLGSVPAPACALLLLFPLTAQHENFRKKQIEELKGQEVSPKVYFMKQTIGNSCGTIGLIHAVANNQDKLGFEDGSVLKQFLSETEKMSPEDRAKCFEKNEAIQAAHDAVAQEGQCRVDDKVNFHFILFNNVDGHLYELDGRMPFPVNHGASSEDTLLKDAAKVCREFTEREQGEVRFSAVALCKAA
USP10 inh = inhibitors of human USP10 deubiquitinase. inhibition, % at 20 µM. purified USP10, Ub-rhodamine fluorescence, 60 min. Q14694. 47,000 tested, 1.1% active. AID 1645856
USP7 block = inhibitors of human USP7 deubiquitinase; purified USP7, Ub-rhodamine cleavage fluorescence; inhibition, % at 20 µM; 47,000 tested, 0.3% active
USP8 block = blocks human USP8 ubiquitin-rhodamine cleavage; P40818; purified USP8, Ub-rhodamine cleavage fluorescence, 30 min; inhibition, % at 20 µM; 47,000 tested, 4.2% active; AID 1645853
Of the large screens only hits and unclear results are named; the others gave an inactive call. Cut-off read from the data, not from the text of the source: active = inhibition above about 30%; inactive = the rest.

Cc1cccc(NC(=O)COc2coc(CN3CCc4ccccc4C3)cc2=O)c1	USP8 block 35
O=C(c1ccccc1)c1c[nH]c2cc3c(cc2c1=O)OCO3	USP8 block 49.6
O=C(Cn1c(=O)n(CCC(=O)N2CC=C(c3ccccc3)CC2)c(=O)c2ccccc21)NCc1ccco1	USP8 block 51
COc1ccc(OCCn2c(=O)c(C#N)c3n(c2=O)CCC3)cc1	none
COc1ccc(S(=O)(=O)N(CC(=O)NCc2ccco2)c2ccc(C)cc2)cc1	USP8 block 30
CCCCOc1cccc(C(=O)Nc2ccc(OCC)c3ncccc23)c1	USP8 block 83.3
O=C1c2ccccc2C(=O)c2c(O)c(O)cc(O)c21	UCHL1 block 45.4
COc1ccc(NS(=O)(=O)c2cccc(NC(=O)CCOc3ccccc3OC)c2)cc1	none
CN1CC(=O)N(C2CCCNC2)Cc2c(NC3Cc4ccccc4C3)ncnc21 (centres undefined)	USP8 block 67.9
CCN(CC)S(=O)(=O)c1ccc(/C(=C\Nc2ccc(Cl)cc2)c2ncc(C(F)(F)F)cc2Cl)s1	USP8 block 35.9
COc1cc(NC(=O)N2CCCC2c2ccco2)cc(OC)c1OC (centres undefined)	none
CC(C)OC(=O)c1cc2c(ccn2C)n1CC(=O)N(Cc1ccc(Cl)cc1)c1ccccc1	USP8 block 67
N=C1/C(=C/c2cn(Cc3ccccc3F)c3ccccc23)C(=O)N=C2SC(C(F)(F)F)=NN12	USP10 inh 50.6, USP7 block 40.9, USP8 block 47.6
CSc1ccc(/C=C/c2nc(-c3ccccc3O)n[nH]2)cc1	USP8 block 64.4
CC1NC(=O)[C@@H]2C[C@@H](C(=O)N3CCN(c4ccccc4)CC3)[C@H]1N2Cc1ccccc1 (some centres undefined)	none
Cn1c(CCN2CCN(c3ccc(F)cc3)CC2)nc2cc(NC(=O)c3ccc(Cl)cc3)ccc21	USP8 block 36.7
CCSc1nnc(-c2cccc(NC(=O)c3ccccc3Cl)c2)n1C	none
C[C@H]1CN(C(=O)c2ccc3ccccc3n2)C[C@@H]1c1nc(-c2ccncc2)no1	none
Cc1c(C(=O)N(C)c2nc3c(s2)CCc2occc2-3)oc2ccccc12	USP8 block 48.1
COc1cc(CN(C(=O)c2oc3cc(C)ccc3c2C)c2ccccn2)cc(OC)c1OC	USP8 block 31.5
O=C(NCc1ccco1)c1c2c(nc3ccccc13)-c1ccccc1CC2	USP8 block 54.6
COC(=O)c1ccccc1NC(=O)c1cc2ccccc2c(=O)s1	none
O=C(Nc1ccc2snnc2c1)Nc1ccc(F)cc1F	USP8 block 74.2
CCN(CC)C(=O)c1sc(NC(=O)c2cc(-c3ccccc3Cl)nc3ccccc23)c(C(N)=O)c1C	USP10 inh 44.0, USP8 block 47.1
Cn1ccc(CN2CCc3ccccc32)cc1=O	USP8 block 51.4
Cc1nc(-c2ccc(C(=O)Nc3ccc(F)cc3)cc2)cs1	USP7 block 34.2, USP8 block 65.3
Brc1ccc(C2=CC(c3cccs3)n3c(nc4ccccc43)N2)s1 (centres undefined)	USP8 block 41.6
CCc1ccc(C2c3c(-c4cc(C)cc(C)c4O)n[nH]c3C(=O)N2Cc2cccnc2)cc1 (centres undefined)	USP8 block 74.1
Cc1cc(C(=O)CN2CCN(Cc3ccc4c(c3)OCO4)CC2)c(C)n1-c1ccc2c(c1)OCO2	none
COc1cccc(NC2=NS(=O)(=O)C(c3ccc(F)cc3)=C2C)c1	none
COc1ccc(CCNC(=O)CCCCn2c(=O)c3ccccc3n(Cc3cccc(F)c3)c2=O)cc1OC	none
Cc1noc(-c2cc(=O)n(CC(=O)Nc3ccccc3Cl)c3ccccc23)n1	USP10 inh 33.5
Cc1ccc(Cn2nnc3c(=O)[nH]c(C4CCN(S(=O)(=O)c5ccc(S(=O)(=O)NC6CCCCC6)cc5)CC4)nc32)cc1	none
O=C(O)c1nccnc1C(=O)N1CCc2ccccc2C1	USP8 block 91.1
COCCn1cc(NC(=O)N2CCN(c3ccccc3F)CC2)c2ccccc21	USP8 block 54
COc1ccc2c(c1OC)C(=O)OC2CC(=O)c1ccc(F)cc1 (centres undefined)	none
CC(=O)NC(Cc1cccc(C)c1)C(=O)NC1CCN(c2nc(C)cc(C)c2C#N)CC1 (centres undefined)	none
CSc1nnc(NC(=O)c2cc(-c3cc(Cl)ccc3O)n[nH]2)s1	none
CCOC(=O)c1cc2c(ccn2C)n1CC(=O)N1CCN(c2ccccc2)CC1	none
CCOc1ccc(NCc2nc3ccccc3n2Cc2ccccc2)cc1	USP8 block 42
O=S(=O)(c1cc(F)cc(F)c1)N1CCN(c2cc(-c3ccncc3)[nH]n2)CC1	none
O=C(Oc1ccc(-c2ccccc2)c(F)c1)c1ccco1	none
CCC1(C)Cc2c(sc3nc(SCc4ccc5ccccc5c4)nc(N)c23)CO1 (centres undefined)	none
CC(C)OC(=O)c1cc2c(ccn2C)n1CC(=O)N1CCCC1	none
Cc1ccc(-c2csc(-c3nnn(-c4cccc(Cl)c4)c3N)n2)cc1	USP8 block 42.4
CCOC(=O)c1cc2c(ccn2C)n1CC(=O)N(Cc1ccccc1)c1ccccc1	USP8 block 55
O=S(=O)(NCCc1c[nH]c2ncccc12)c1cccc2cccnc12	none
Cn1c(C(=O)Nc2cccc(Cl)c2)c(N2CCCC2=O)c2cc(F)ccc21	none
Cc1ccc2c(c1)c(=O)c(C(=O)c1ccccc1)cn2CC(=O)Nc1ccc2c(c1)OCCO2	none
CCCOc1cccc(C(=O)Nc2ccc(-n3cnnn3)cc2)c1	USP8 block 47.7
Cc1ccc(NC(=O)Nc2ccccc2OCc2cc(=O)n3cc(C)ccc3n2)cc1	USP8 block 32.1
COc1ccc(-n2c(SCC(=O)Nc3cc(Cl)ccc3C(=O)O)nc3ccccc3c2=O)cc1Cl	USP10 inh 58.6, USP7 block 34.9, USP8 block 38.9
CC(=O)O[C@@H](C/C=C(\C)C(=O)O)[C@@H](C)[C@H]1C[C@H](OC(C)=O)[C@@]2(C)C3=CC[C@H]4C(C)(C)[C@H](OC(C)=O)CC[C@]4(C)C3=CC[C@]12C	UCHL1 block 57.5, USP10 inh 95.2, USP7 block 92.7, USP8 block 92.2
COc1ccc2[nH]cc(CCN=C(NC(=O)C(C)C)Nc3nc(C)cc(C)n3)c2c1	none
O=C(Cn1c(=O)n(CC2CCC(C(=O)NC3CCCC3)CC2)c(=O)c2ccccc21)NCCC1=CCCCC1 (centres undefined)	USP10 inh 34
Cc1ccc2[nH]c3c(=O)n(Cc4ccc(N(C)C)cc4)cnc3c2c1	USP8 block 88.3
COc1cc(NC(=O)c2ccco2)c(C(=O)OCC(=O)c2c[nH]c3ccccc23)cc1OC	USP8 block 43.6
NC(=O)CN1C(=O)CO[C@H]2CN(Cc3cnc4ccccc4c3)C[C@H]21	none
Nc1c(-c2nc(-c3ccccc3)cs2)nnn1-c1ccccc1	none
COc1c(C)c(C(O)C(C)O)c2[nH]c3ccc(CC=C(C)C)cc3c2c1O (centres undefined)	USP8 block 62.6
COc1ccc(OCc2nc(CSc3cc(C)c(Cl)cc3C)cs2)cc1	none
